From PubChem BioAssay
Her2 expr inh: inhibitors of Her2 protein expression, primary screen, SKBR-3 cells, AlphaScreen, 66K library | actives 0.69% (n = 65,000) | SKBR-3 HER2 protein level, 18-24 h; hits give low values | HER2 level % of control, % at 10 µM | Receptor tyrosine-protein kinase erbB-2 (Homo sapiens), P04626;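 active = HER2 level under 5% of the carrier-only control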;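 also: lower value means stronger loss of Her2 protein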
PLAP act: PLAP enzyme activators, biochemical, luminescence, HTS; Alkaline phosphatase, placental type (Homo sapiens), P05187; purified PLAP enzyme, luminescent substrate read-out; hits give high values; activation fold at 20 µM; actives 1.2% (n = 96,000); AID 696, 2007; in the data active = activation fold above about 2
M1 agonist: M1 muscarinic receptor agonists, primary screen, CHO-M1 cells, Fluo-4 calcium, agonist mode | Fluo-4 calcium fluorescence; hits give high values | Muscarinic acetylcholine receptor M1 | B-score at 10 µM | actives 3% (n = 64,000);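 active = fluorescence rise, raw or as B-score row- and column-corrected plate score, outside the 99.7% band of its plate's samples, either direction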
M1 antagonist: antagonists of rat M1 muscarinic receptor. B-score at 10 µM. CHO-M1 cells, Fluo-4 calcium, ACh EC80 antagonist mode; hits give low values. actives 3.4% (n = 64,000);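 active = calcium fluorescence response, raw or row-and-column corrected B-score, differing from the plate sample mean either way at a set confidence level, mostly lower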
Cav3 T inh: Cav3.2 calcium influx blockers – cell-based, Fluo-4 calcium fluorescence, FDSS, MLSMR library, primary screen; Voltage-dependent T-type calcium channel subunit alpha-1H (Homo sapiens), O95180; Cav3.2-expressing cells; hits give low values; B-score at 10 µM; actives 4% (n = 100,000); AID 449739, 2010;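 active = single-dose well whose peak fluorescence ratio is a statistical outlier from its plate by either plate-standardised score or position-corrected B-score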
M1 antag confirm: rat M1 muscarinic receptor antagonists, confirmation, CHO cells, Fluo-4 calcium, duplicate | AID 677, 2007 | ACh EC80 antagonism; hits give low values | actives 43% (n = 1,700) | calcium response (max-min fluorescence) at 10 µM | shares compounds with M1 antagonist;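 active = calcium response below the same-plate mean of wells given acetylcholine alone at its 80%-effect dose, minus 3 SD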
mGluR4 antag: human mGluR4 response to M1 antagonist hits, M1 allosteric modulator project, cell-based, antagonist mode, secondary assay 1; shares compounds with M1 antagonist; fluorescence response (max-min) at 10 µM; CHO-mGluR4 calcium flux, Fluo-4 fluorescence, glutamate EC80; hits give low values; actives 0.9% (n = 1,700); AID 678, 2007;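 active = fluorescence response below the plate's average for near-maximal glutamate wells, less 3 SD of those wells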;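 also: raw unnormalized fluorescence span taken in the window right after glutamate addition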
Each line names hits and unclear results; the compound was inactive in the other large screens (follow-up assays come after a bar, where shown). The list is not random: actives were taken first. Their share in the collection is about 7.9%.

Cc1cc(NC(=O)c2cccc(S(=O)(=O)N3CCOCC3)c2)c2ccccc2n1	none
CCN(CC)Cc1cc2ccccc2c2c1COC2	M1 antagonist -2.32 | M1 antag confirm 473 | mGluR4 antag inactive
NC(=S)N/N=C/c1ccccc1OCc1cccc(Cl)c1	none (no result: Her2 expr inh, M1 agonist, M1 antagonist)
COc1cc(CN(C)Cc2ccccc2)cc(OC)c1O	none (no result: Her2 expr inh, M1 agonist, M1 antagonist)
O=S(=O)(Nc1nc2ccccc2[nH]1)c1ccccc1	M1 antagonist -5.13 | M1 antag confirm 394 | mGluR4 antag inactive
C=C(C)Cn1c(SCC#N)nc2ccccc2c1=O	none (no result: Cav3 T inh)
Cn1nc(C(=O)NCc2ccccc2)c2ccccc2c1=O	none
CCOC(=O)Cn1cc(C(=O)C2CC2)c2ccccc21	none
CCOC(=O)C1CCN(C(=O)CCNC(=O)c2cc(OC)c(OC)c(OC)c2)CC1	none
O=c1cc(CSc2nnnn2-c2ccccc2)nc2nc[nH]n12	M1 antagonist -2.05 | M1 antag confirm inactive | mGluR4 antag inactive
C=CCn1c(SCc2nc3ccccc3[nH]2)nnc1-c1ccncc1	M1 antagonist -16 | M1 antag confirm inactive | mGluR4 antag inactive
Cc1cc(N2CCCC2)nc(SCC(=O)c2ccccc2)n1	none (no result: Her2 expr inh, PLAP act, M1 agonist, M1 antagonist)
COc1cc(/C=N/n2cnnc2)ccc1OCc1ccc(C)cc1	none (no result: Her2 expr inh, M1 agonist, M1 antagonist)
CSC1=Nc2sc3c(c2C2=NCCN12)CC(C)(C)OC3	M1 antagonist -4.6 (no result: PLAP act, Cav3 T inh) | M1 antag confirm inactive | mGluR4 antag inactive
O=C(c1cccc2ccccc12)n1nnc2ccccc21	none (no result: Her2 expr inh, PLAP act, M1 agonist, M1 antagonist)
COc1ccccc1C(c1nnnn1C1CCCC1)N1CCN2CCCC2C1 (centres undefined)	M1 antagonist -3.77 | M1 antag confirm 473 | mGluR4 antag inactive
O=C(Nc1ccc(N2C(=O)C3C4C=CC(C4)C3C2=O)cc1)Nc1cccnc1 (centres undefined)	none
Cc1cc(/C=N/n2cnnc2)c(C)n1-c1ccc(OCc2ccc(F)cc2)cc1	M1 antagonist -2.35 (no result: Cav3 T inh) | M1 antag confirm 503 | mGluR4 antag inactive
CCOC(=O)c1sc(NC(=O)CSc2nncs2)c(C(=O)OCC)c1C	M1 antagonist -5 | M1 antag confirm inactive | mGluR4 antag inactive
COc1cc(-c2noc(CCCC(=O)NC3CCCCC3)n2)cc(OC)c1OC	none (no result: Her2 expr inh, M1 agonist, M1 antagonist)
Cc1onc(-c2ccccc2Cl)c1C(=O)NCc1ccco1	none
CCOC(=O)c1ccc(Nc2nnc3nc(C)cc(C)n23)cc1	M1 antagonist -1.24 | M1 antag confirm inactive | mGluR4 antag inactive
O=C(CN1CCN(Cc2ccccc2)CC1)N1CCCc2c1c(=O)oc1ccc(O)cc21	M1 antagonist -6.1 (no result: Cav3 T inh) | M1 antag confirm 334 | mGluR4 antag inactive
C=CCn1c(SCc2ccccc2C#N)nnc1-c1cc(Br)ccc1O	M1 antagonist -3.8 | M1 antag confirm 330 | mGluR4 antag inactive
CCn1c(CNc2ccccc2Cl)nnc1SCC(=O)OC1CCCCC1	M1 antagonist -4.7, Cav3 T inh -4.48 | M1 antag confirm 370 | mGluR4 antag inactive
Cc1c(N=C/C=C/c2ccccc2)c(=O)n(-c2ccccc2)n1C	M1 antagonist -11.4 | M1 antag confirm 23.7 | mGluR4 antag inactive
Cc1ccc(S(=O)(=O)N(CC(=O)N2CCC(C(N)=O)CC2)c2cccc(C(F)(F)F)c2)cc1	M1 antagonist -7.27 | M1 antag confirm inactive | mGluR4 antag inactive
Cc1cc(=O)n(C)c(=O)n1CCCCCN1CCCC1	M1 antagonist -1.63 | M1 antag confirm inactive | mGluR4 antag inactive
Cc1c(N2C(=O)c3ccc4c5c(ccc(c35)C2=O)CC4)c(=O)n(-c2ccccc2)n1C	none
CC(=O)Nc1ccccc1Nc1cc(C#N)c(C#N)cc1[N+](=O)[O-]	none (no result: Her2 expr inh, M1 agonist, M1 antagonist)
COc1ccc2c(c1)CCc1c(C(=O)NC3CCCCC3)noc1-2	none (no result: M1 agonist, M1 antagonist)
